# Hits are enriched below; roughly 19% of the tested compounds scored in any of these assays.
# RORgamma inh: inhibitors of mouse ROR gamma transcriptional activity | actives 5.4% (n = 310,000) | Drosophila S2 Gal4-RORgamma UAS-luciferase reporter, 20 h | P51450 | Potency, µM (titrated, usually from 53.6 µM), inactives show at the top dose activity change, negative = inhibition, usual class: inhibitors; further: nearly all actives have a fitted effect of over 60% in size
#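 Drosophila S2 cells stably expressing Gal4-DBD/mouse RORγ fusion under metallothionein promoter plus UAS-luciferase; compound 1 h, then 700 uM CuSO4 induction for 20 h at ambient temperature; inhibition read as reduced luminescence.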
# TDP1 cell CPT: growth inhibition of DT40 Tdp1-/-;hTDP1 cells with camptothecin (screen for TDP1 inhibitors) | Potency, µM (top dose mostly 46.2 µM), inactives show at the top dose activity change, negative = growth inhibition, usual class: inhibitors | AID 686979 | actives 12% (n = 420,000) | chicken DT40 Tdp1-/-;hTDP1 cells + 20 nM CPT, ATP luminescence, 48 h; further: nearly all actives have a fitted effect of over 55% in size
#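 Chicken DT40 Tdp1-/- cells complemented with human TDP1, 400 cells/well, exposed to compounds plus 20 nM camptothecin for at least 48 h at 37 C; viability read as ATP content by CellTiter-Glo luminescence.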
# TDP1 block: inhibitors of human tyrosyl-DNA phosphodiesterase TDP1; Potency, µM (titrated, usually from 130 µM), inactives show top-dose activity change, negative = inhibition, usual class: inhibitors; recombinant TDP1, AlphaScreen DNA substrate cleavage; actives 0.28% (n = 350,000); further: nearly all actives have a fitted effect of over 40% in size
# Target sequence (Q9NUW8 whole entry, looked up): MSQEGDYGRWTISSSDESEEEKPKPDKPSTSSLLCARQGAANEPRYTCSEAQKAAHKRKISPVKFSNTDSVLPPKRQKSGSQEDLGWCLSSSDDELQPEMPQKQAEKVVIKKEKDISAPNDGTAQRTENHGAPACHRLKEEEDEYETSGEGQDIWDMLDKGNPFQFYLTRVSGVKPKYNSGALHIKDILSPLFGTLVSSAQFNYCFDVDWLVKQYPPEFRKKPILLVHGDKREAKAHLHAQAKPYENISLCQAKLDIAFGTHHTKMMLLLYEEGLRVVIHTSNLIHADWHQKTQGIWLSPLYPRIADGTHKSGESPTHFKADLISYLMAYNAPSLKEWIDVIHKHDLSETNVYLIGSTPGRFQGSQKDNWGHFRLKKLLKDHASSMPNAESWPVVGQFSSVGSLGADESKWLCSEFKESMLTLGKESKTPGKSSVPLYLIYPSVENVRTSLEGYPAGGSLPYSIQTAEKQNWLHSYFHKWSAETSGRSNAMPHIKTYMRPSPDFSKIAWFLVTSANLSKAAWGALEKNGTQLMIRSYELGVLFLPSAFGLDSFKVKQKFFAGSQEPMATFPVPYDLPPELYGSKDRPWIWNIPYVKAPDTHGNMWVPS
#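 Steps: enzyme plus compound, 15 min RT; add biotin/phosphotyrosine-FITC oligonucleotide (15 nM final), react 5 min; add donor/acceptor beads (10 ug/ml final), 10 min; read AlphaScreen. Tdp1 at 1 nM final.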
# TDP1 cell noCPT: qHTS for Inhibitors of human tyrosyl-DNA phosphodiesterase 1 (TDP1): qHTS in cells in absence of CPT | DT40 Tdp1-/- hTDP1 cells, no CPT, ATP luminescence, 48 h | Potency, µM (series often up to 46.2 µM), without a hit: top-dose activity change, negative = growth inhibition, actives largely listed as inhibitors | actives 15% (n = 420,000); further: nearly all actives have a fitted effect of over 55% in size
#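 A cellular qHTS used chicken DT40 cells lacking endogenous Tdp1 but carrying stably transfected human TDP1. Compounds were applied without camptothecin, and cell growth kinetics were judged by ATP-dependent luminescence after ≥48 hr.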
# VP16 counter: counter-screen for ROR gamma inhibitors: Gal4-VP16 reporter. Potency, µM (series often up to 53.6 µM), without a hit: top-dose activity, negative = inhibition, hits mostly inhibitors. Drosophila S2 Gal4-VP16 UAS-luciferase, luminescence, 20 h. AID 2546. actives 3.5% (n = 310,000);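 further: Gal4-VP16 expression switched on by copper sulfate through the metallothionein promoter; nearly all actives have a fitted effect of over 50% in size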
# Numbers without * were called inactive; ? = inconclusive; . = no result shown; ! = a repeat was not active; [ ] = dose if it differs, or a comment. The call rests on the fitted dose curve; in most records, active means well fitted curve in the direction sought with a large enough effect; inconclusive means small, poorly fitted or top-dose-only effect, or another doubt; inactive means no such curve, though single readings can be large; an effect the other way counts as inactive or inconclusive. On the % scale 0 is the no-effect control and ±100 the full control effect; potency means the concentration at half of the fitted maximal effect.
SMILES,RORgamma inh,TDP1 cell CPT,TDP1 block,TDP1 cell noCPT,VP16 counter
CCCn1c(=N)c(C(=O)NC2CCCCC2)cc2c(=O)n3cc(C)ccc3nc21,.,0%,.,9%,.
COc1cccc(CN2CCN(c3ncccn3)CC2)c1OC,-27%,-21%,.,1%,-5%
COc1ccc(S(=O)(=O)N2CCC(c3ccncc3)CC2)cc1OC,.,-27%,7%,?,.
COC(=O)[C@@]12C[C@@H](CC(=O)NCc3cccc4ccccc34)C(=O)N(Cc3ccc4c(c3)OCO4)C1=CCC(C)(C)C2,.,?,.,13µM*,.
O=C(COc1ccccc1F)Nc1ccc(S(=O)(=O)NCc2ccco2)cc1,8%,?,4%,18µM*,-2%
COc1ccc(/C=C2\N=C(C)OC2=O)cc1OC(C)=O,4%,?,.,-16%,21%
CCCCC1(COC(=O)CCC(=O)O)C(=O)N(c2ccccc2)N(c2ccccc2)C1=O,14%,0.0023µM*!,6%,?,-9%
O=C(Nc1ccc(Br)cc1)c1ccc(F)c(S(=O)(=O)NC2CCCCCC2)c1,.,2.9µM*,5%,1.6µM*,.
COc1ccc(NC(=O)c2c(C(=O)Nc3ccccc3)sc3nc(C)cc(=O)n23)cc1,.,-18%,1%,-7%,.
Cc1cccc(NC(=S)N/C(=N/S(=O)(=O)c2ccccc2)c2ccccc2)c1,?,-2%,-2%,?,?
Cc1nn(-c2nnc(C)c(=O)[nH]2)c(C)c1SCC(=O)Nc1ccc(C(C)C)cc1,1.1µM*,-11%,11%,?,19%
COc1ccc(N2CCN(C(=O)Cc3ccc(OC)c(OC)c3)CC2)cc1,?,8.2µM*,.,16µM*,-29%
CN(C(=O)c1ccc2c(c1)CCN2S(C)(=O)=O)c1ccccc1,11%,-9%,3%,-9%,0%[10 µM]
Cc1[nH]c2ccccc2c1/C=N/Nc1ccc([N+](=O)[O-])cc1S(=O)(=O)Nc1ccc(Cl)cc1,10%,21µM*,2%,15µM*,2%
O=C1C=C(Nc2ccc(Cl)cc2Cl)CC(c2ccco2)C1 (configuration not stated),14%,3.7µM*,-3%,4.1µM*,-8%
CCCCCCCCCCOC(=O)Cn1c(COc2ccc(OC)cc2)[n+](C)c2ccccc21,?,2.6µM*,6%,2.6µM*,6.3µM*
Cc1ccccc1CS(=O)(=O)c1ccc(C(=O)N2CCOCC2)cc1[N+](=O)[O-],-10%,?,6%,12µM*,18%
Cc1ccccc1NC(=S)NN1CCN(C)CC1,-27%,0%,-2%,-6%,0%
COc1ccccc1CCNC(=O)C(=O)NCC(c1ccco1)S(=O)(=O)c1ccc(C)cc1 (configuration not stated),.,21µM*,0%,?,.
Cc1ccccc1-c1nc(CN2CCC(C(=O)NCCC3=CCCCC3)CC2)c(C)o1,10%,18µM*,7%,18µM*,-6%
O=C(c1cccc(-c2cncc3nccn23)c1)N1CCOCC1,.,-45%,.,-3%,.
O=C(C1=C[C@@H](c2ccc(Br)cc2)C[C@@H](OCCCCO)O1)N1CCN(Cc2ccc3c(c2)OCO3)CC1,?,?,1%,?,?
CN(c1nc2ccccc2nc1Cl)S(=O)(=O)c1ccccc1,25%,?,.,23µM*,?
COc1cccc(N2CC(=O)N(c3cccc(OC)c3)CC2=O)c1,-17%,-11%,1%,20%,2%
COc1ccc(OC)c(Nc2nc(N)c([N+](=O)[O-])c(NCc3ccccc3)n2)c1,-15%,?,4%,?,8%
SMILES,RORgamma inh,TDP1 cell CPT,TDP1 block,TDP1 cell noCPT,VP16 counter
Cc1[nH]n(-c2ccccc2)c(=O)c1/C=N/NC(=O)c1ccccc1F,0.5µM*,6.5µM*,.,5.2µM*,1µM*
NC(=O)c1ccc2nc(-c3ccccc3)c(-c3ccccc3)nc2c1,-1%,-15%,.,-27%,0%
COc1ccc(NC(=O)c2cncc(Br)c2)c(S(=O)(=O)N2CCOCC2)c1,0%,?,-3%,?,-1%
O=C(Nc1ccc(Cl)cc1C(=O)NCc1cccnc1)c1ccco1,24%,-28%,7%,-6%,-2%
CCN(C(=O)CCN1C(=O)/C(=C/c2ccccc2)SC1=S)C1CCS(=O)(=O)C1 (configuration not stated),?,18µM*,6%,?,?
COCCn1c(CN2CCN(C(c3ccccc3)c3ccccc3)CC2)nc2c1c(=O)n(C)c(=O)n2C,12%,?,.,16µM*,0%
COc1ccc(C(O)Cn2c(=N)n(CCCN(C)C)c3ccccc32)cc1 (configuration not stated),-1%,?,2%,?,-6%
COc1ccccc1N1CCN(CC(O)COc2ccc(C)cc2C(C)(C)C)CC1 (configuration not stated),.,?,6%,18µM*,.
Cc1ccc(C(=O)NN(CCC(=O)NC(C)(C)C)C2=NS(=O)(=O)c3ccccc32)cc1,20%,-8%,3%,-1%,19%
Nc1nc(=S)[nH]c2c1C1(CCCC1)Cc1ccccc1-2,6.3µM*,?,4%,?,8.9µM*
O=C1CC2(CCN(C(=O)COc3ccccc3F)CC2)Oc2ccccc21,.,-15%,.,?,.
CCOC(=O)CNc1c(-c2ccc(OC)cc2)nc2ccc(Cl)cn12,-18%,-10%,-2%,-14%,1%
CC(C)N(Cc1ccccc1)C(=S)Nc1ccccc1F,-35%,-4%,1%,?,1%
Cc1ccccc1N(C(=O)c1snc(C(N)=O)c1N)C(C(=O)NCC1CCCO1)c1ccc(N(C)C)cc1 (configuration not stated),0%,?,.,?,2%
CCc1nc(Nc2ccncc2)c2oc3ccccc3c2n1,-4%,5.8µM*,3%,2.3µM*,-2%
CC(CCN1CCN(CCO)CC1)c1ccccc1 (configuration not stated),2.8µM*,0%,.,-9%,3%
Cc1cccc(N2CCN(C(=O)c3cc4c(=O)n(C)c5ccccc5c4n3C)CC2)c1C,-13%,?,1%,16µM*,3%
CCNc1nc(NCC)n2c(SC(C(=O)Nc3cc(C)ccc3C)c3ccccc3)nnc2n1 (configuration not stated),4%,?,2%,12µM*,1%
CN1CCN(S(=O)(=O)c2cccc(C(=O)Nc3ccccc3N3CCCC3)c2)CC1,-1%,-26%,5%,-20%,9%
